In all, about 50,000 compounds went through this assay and about 800 (1.6%) showed an effect of 50% or more. This is one part of a sample in which strong results are shown more often than they occur.

We go through 76 molecules from PubChem BioAssay AID1240 (Sanford-Burnham Center for Chemical Genomics, 2008).

Bcl-2-like protein 10 (Homo sapiens), sequence (Q9HD36 whole entry, looked up): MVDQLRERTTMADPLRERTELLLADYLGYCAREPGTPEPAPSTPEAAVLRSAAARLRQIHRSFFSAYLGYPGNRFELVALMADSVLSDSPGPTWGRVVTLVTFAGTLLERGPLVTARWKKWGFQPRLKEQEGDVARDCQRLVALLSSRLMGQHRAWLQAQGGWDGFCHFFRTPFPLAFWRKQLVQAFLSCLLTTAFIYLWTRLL

The experiment addresses Bcl-2-like protein 10 (Homo sapiens) (UniProt Q9HD36). Briefly: Phenotype converters, Bcl-B/TR3 peptide binding displacement, primary biochemical FP (AID 1240).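 Further: 0% = Bcl-B with tracer peptide and DMSO and 100% = tracer peptide lacking Bcl-B.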 As to conditions: GST-Bcl-B / FITC-TR3 peptide fluorescence polarization; stronger effect = higher value; compound at 3.75 mg/L. For orientation: Fluorescence polarisation rises when a labelled molecule tumbles more slowly, as on binding a larger partner.
Regarding `CC(C(=O)NN)C1=NC(C)(C)Cc2ccccc21` (stereo unspecified), the displacement was -17.7%.
The result for `O=C(C1CCCC1)N1CCN(c2ccc(F)cc2)CC1` reads -0.9%; that for `COc1ccc(C(=O)N=Nc2c(O)[nH]c3c(C)cc(Br)cc23)cc1`, 3%; that for `Cc1ccc(C(=O)N2C(C)CCCC2C)cc1[N+](=O)[O-]` (stereo unspecified), -4%.
The result for `O=C(/C=C/Nc1ccccc1F)c1ccccc1` reads 8.2%; that for `COc1ccc(-c2cc(C(=O)Nc3nc4ccc(S(C)(=O)=O)cc4s3)c3ccccc3n2)cc1OC`, 5%.
The result for `CCOC(=O)c1ccc(NC(=O)CC)cc1` reads 4.7%; that for `O=c1oc2cc(O)ccc2cc1-c1csc(-c2ccc(-c3ccccc3)cc2)n1`, 116%.
`Cc1ccc(-c2[nH]n3c(=O)c4c(nc3c2C)CCCC4)cc1`: the displacement worked out at -2.2%.
Turning to `CC(=O)N/C(=C\c1ccccc1)C(=O)NC(CC(C)C)C(=O)O` (stereo unspecified), the displacement is -2.1%.
In the case of `C=CCOc1ccc(Cl)cc1/C=C1/C(=N)N2N=C(CCC)SC2=NC1=O` it was -25.3%; in that of `COc1ccc(C2C(C(=O)OC(C)C)=C(C)N=c3s/c(=C\c4cc(OC)ccc4OC)c(=O)n32)cc1` (stereo unspecified), 6.4%.
In the case of `Cc1cc(C)cc(N2C(=O)NC(=O)/C(=C\c3ccc(F)cc3)C2=O)c1` it was 7.7%; in that of `COc1ccc(CN=Cc2c(O)n(-c3cccc(Cl)c3)c(=O)[nH]c2=O)cc1`, 81.4%.
The result for `CCN(CC)c1ccc(NC(=O)c2ccc3ccccc3n2)cc1` reads 1.3%; that for `NS(=O)(=O)c1ccc(NC(=O)COc2ccc3ccccc3c2)cc1`, 3%.
Regarding `CCOC(=O)C1=C(C)N=c2s/c(=C\c3cccc([N+](=O)[O-])c3)c(=O)n2C1c1cccc(OC)c1` (stereo unspecified), the displacement worked out at 4.1%.
In the case of `COc1ccccc1NC(=O)CCN1C(=O)S/C(=C/c2ccc(OC)c(OC)c2)C1=O` it was 34.6%; in that of `O=C(/C=C/Nc1ccccc1F)c1ccc(Br)cc1`, 85.6%; in that of `c1ccc(C2=Nc3ccccc3NC(c3ccccc3)C2)cc1` (stereo unspecified), -26.7%.
The result for `O=C1c2ccccc2C(=O)N1c1ncc(Cc2cccc(C(F)(F)F)c2)s1` reads -5.8%; that for `C=CCN1C(=O)/C(=C\c2cn(Cc3ccc([N+](=O)[O-])cc3)c3ccccc23)C(=O)NC1=S`, 87.4%; that for `CC1=C(C(=O)OC(C)C)C(c2ccccc2Cl)C2=C(CCCC2=O)N1` (stereo unspecified), 0%.
The result for `C=CCNC(=O)CN(c1ccc(OC)cc1OC)S(=O)(=O)c1ccc(C)cc1` reads 8.5%; that for `CSc1ccc(-c2ncnn2-c2cccc(Cl)c2)cc1`, -4.7%; that for `CCOC(=O)C1=C(c2ccccc2)N=c2s/c(=C\c3cccc(O)c3)c(=O)n2C1c1cccc(OC)c1OC` (stereo unspecified), 7.6%.
Turning to `CCCCCCC(=O)Nc1nnc(CC(C)C)s1`, the displacement is -12.9%.
In the case of `CCOc1ccc(N2C(=O)NC(=O)/C(=C\c3ccc(N(CC)CC)cc3OC)C2=O)cc1` it was 55.1%.
`N#CC(C#N)=Cc1ccc(-c2ccc(Cl)c(C(=O)O)c2)o1`: the displacement is 0.6%.
In the case of `CCOC(=O)c1c(NC(=S)NC(=O)/C=C/c2ccco2)sc(C)c1C` it was 23.9%.
In the case of `COc1ccc(CC(=O)O/N=C(\N)Cc2ccc([N+](=O)[O-])cc2)cc1OC` it was 14.2%; in that of `Cc1ccc(NC(=O)/C=C/C(=O)c2ccccc2)cc1`, 54.6%; in that of `O=C1/C(=C/c2ccc(O)cc2)SC(=S)N1Cc1ccco1`, -13.3%.
In the case of `O=C1c2cccc3c(N4CCNCC4)ccc(c23)C(=O)N1c1ccc(Cl)cc1` it was 101%.
As to `COc1ccc(/C=C(/C#N)c2nc(-c3ccc(Br)cc3)cs2)cc1OC`, the displacement turned out to be 101%.
The result for `O=C(/C=C/c1ccc([N+](=O)[O-])cc1)C1C(=O)c2ccccc2C1=O` reads -6.3%; that for `COc1ccc(N2C(=O)NC(=O)/C(=C\c3ccc(-c4ccccc4C(=O)O)o3)C2=O)cc1`, -88.8%.
The result for `O=C(Cc1ccc(Cl)cc1)Nc1ccc2c(c1)OCCO2` reads 0.4%; that for `CCOC(=O)C1=C(C)N=c2s/c(=C/c3ccc(F)cc3)c(=O)n2C1c1cccc([N+](=O)[O-])c1` (stereo unspecified), 7.1%.
In the case of `COc1cc(/C=c2/sc3nc4ccccc4n3c2=O)cc(I)c1OCc1ccccc1` it was 74.2%.
Turning to `COc1ccc(C(NC(C)=O)NC(C)=O)cc1OC`, the displacement was 6.3%.
On to `COc1ccc(/C=C2/SC(=S)N(Cc3ccccc3)C2=O)cc1OC`, for which the displacement is 16.1%.
For `Cc1ccc(C=C2C(=O)c3ccccc3C2=O)o1`, the displacement came to 10.9%.
The result for `CCC1=NN2C(=N)/C(=C/c3ccc(F)cc3)C(=O)N=C2S1` reads 7.5%.
With `Cn1c(/C=C/c2ccc3c(c2)OCO3)nc2ccccc2c1=O`, the displacement was found to be 1.3%.
The result for `Cc1ccc2nc(SCc3ccc([N+](=O)[O-])cc3)nc(C)c2c1` reads -7.5%; that for `O=C(c1cccc(I)c1)N1CCN(c2ccccn2)CC1`, 6.9%; that for `COc1cc(/C=C2\SC(=S)N(C)C2=O)cc(Br)c1O`, -47.9%.
The result for `COc1ccc(C2=NN(c3ccccc3)C(c3ccccc3F)C2)cc1` (stereo unspecified) reads 53.9%.
In the case of `N#Cc1ccccc1N=C1CCCN1Cc1ccccc1` it was 17.4%; in that of `COC(=O)C1=C(C)N(c2ccccc2F)C(=O)/C1=C\c1sccc1C`, 7.8%.
Turning to `CCC(=O)Nc1ccc(O)c(-c2nc3cc(C)c(C)cc3o2)c1`, the displacement is -7%.
For the molecule `O=C(CCc1ccccc1)Nc1ccc(Br)cc1`, the displacement is 9.1%.
In the case of `N=C(SC1CC(=O)N(c2ccccc2Cl)C1=O)N1N=C(c2cccs2)CC1c1ccc(Br)cc1` (stereo unspecified) it was 1.4%.
In the case of `COc1ccc(/C=C2\C=C(c3ccc(Br)cc3)OC2=O)cc1[N+](=O)[O-]` it was 70%; in that of `C(#Cc1ccccc1)CN1CCOCC1`, 2.4%.
In the case of `O=C(Nc1ccc2nn(-c3ccc(F)cc3)nc2c1)c1cc2ccccc2o1` it was 2.5%.
For the molecule `O=C(O)c1cnn2c(C(F)(F)F)cc(-c3cccs3)nc12`, the displacement stood at 5.9%.
On to `O=C(Cn1c(-c2ccccc2)c[n+]2ccsc12)c1ccc([N+](=O)[O-])cc1`, for which the displacement amounted to 13.8%.
The result for `O=C1c2cccc3c(N4CCCCC4)ccc(c23)C(=O)N1c1ccc(Cl)cn1` reads 25.4%; that for `O=C(c1ccccc1)N1CCN(c2nc(-c3ccccc3)c3cc(Cl)ccc3n2)CC1`, 10.6%; that for `COc1ccc(NC(=O)c2ccccc2NC(=O)c2ccc(C)cc2)cc1`, -10.2%.
As to `Cc1cc(NC(=O)CCN2C(=O)/C(=C/c3ccc(F)cc3)SC2=S)no1`, the displacement amounted to 19%.
The result for `COc1ccc(OCC(O)CN(C)S(=O)(=O)O)cc1` (stereo unspecified) reads -6.7%; that for `Oc1ccccc1N=Cc1c(O)c(I)cc2oc3c(c12)CCCC3`, 130%.
For `CCOC(=O)C1=C(O)/C(=C\c2ccc([N+](=O)[O-])cc2)N=C1C`, the displacement was 1.5%.
The result for `Cc1ccc(/C(O)=C2\C(=O)C(=O)N(c3nncs3)C2c2cccc(Cl)c2)cc1` (stereo unspecified) reads 12.7%; that for `COc1cc(C(=O)N2CCN(C)CC2)c([N+](=O)[O-])cc1OC`, -0.1%; that for `CCOC(=O)COc1ccc2cc(-c3nc4ccccc4o3)c(=O)oc2c1`, 8.8%.
In the case of `N#C/C(=C\c1ccc(-c2cccc(Cl)c2)o1)c1ccccc1` it was -6.4%; in that of `CCOc1cccc(C(=O)Nc2ccc(-c3nc4cc(Cl)ccc4o3)cc2)c1`, 81.3%; in that of `COC(=O)c1cc(-c2ccc(Br)cc2)nc2ccccc12`, 0%.
The result for `COc1cccc(OCCNC(=O)c2cc(OC)c(OC)c(OC)c2)c1` reads 11.6%.
Consider `COc1cccc(-c2csc(-c3cc4cccc(OC)c4oc3=O)n2)c1`, for which the displacement was -23.1%.
For `COc1ccc(C(=O)N2CCN(Cc3ccccc3F)CC2)cc1OC`, the displacement worked out at 56%.
In the case of `Cc1ccc(-c2nc3cc(Cl)ccc3o2)cc1NC(=O)c1ccc2c(c1)OCCO2` it was 102%.
